A number with no mark means an inactive call. Active and inactive are the calls of the source. Cut-off read from the data, not from the text of the source: active = fold change mostly below about -2 (no sharp cut-off); inactive = mostly above about -1.8.

The assay can be described thus: modulation of TERT promoter-driven luciferase – cell-based, luciferase reporter, human, primary screen (AID 1259240). As to conditions: A2780 TERT promoter luciferase reporter, 16 h; at 20 µM, fold versus average of vehicle-only wells.
Take `COc1cc(OC)c(-c2nc(-c3ccc(C)cc3)no2)cc1OC`: the fold change is 1.55.

Take `CCOC(=O)C1CCCN(c2c(NCCCN3CCN(C)CC3)c(=O)c2=O)C1` (stereo not given): the fold change is -1.03.

Regarding `CCOC(=O)c1[nH]c2ccc(F)cc2c1N`, the fold change is -1.48.

For `COCC(=O)N1N=C(c2ccc(NS(C)(=O)=O)cc2)CC1c1ccco1` (stereo not given), the fold change was 1.02.

For `Cc1c(C(=O)N2CCOCC2)sc2nc3n(c(=O)c12)N=C(c1ccc(Cl)cc1)CS3`, the fold change was 1.21.

As for `CC(C)C(NC(=O)CN1C(=O)c2ccccc2S1(=O)=O)C(C)C`, the fold change is -2.34 (active).

For the compound `Cc1c(Cl)cccc1NS(=O)(=O)c1cccc2cccnc12`, the fold change was -1.05.

Consider `O=C(C1CCN(S(=O)(=O)c2cccc3cccnc23)CC1)N1CCn2c1nc1ccccc12`, for which the fold change is 1.05.

Consider `O=C(CN1C(=O)c2ccccc2C1=O)Nc1nccs1`, for which the fold change was -1.42.

For `CCC(=O)N1CCc2cc(S(=O)(=O)CCC(=O)NCC3COc4ccccc4O3)ccc21` (stereo not given), the fold change was -1.32.

Regarding `COc1ccc(OC(C)c2nc(-c3ccc(C)cc3)no2)cc1` (stereo not given), the fold change was -1.29.

In the case of `O=C(O)COc1ccc(/C=C2/NC(=O)N(c3ccccc3)C2=O)cc1`, the fold change was -1.53.

`CCOC(=O)N1CCC(Nc2c(NC3CCCCC3C)c(=O)c2=O)CC1` (stereo not given): the fold change was -1.05.

With `CC(=O)c1ccc2c(c1)c1cc(C(C)=O)ccc1n2C`, the fold change was -1.83.

On to `CC(C)OCCCNC(=O)Cc1ccc(NC2=NC3CS(=O)(=O)CC3S2)cc1` (stereo not given), for which the fold change is -1.17.

In the case of `COc1ccc2c(c1)NC(=O)C2(O)C(F)(F)F` (stereo not given), the fold change is 2.17 (active).

Regarding `CCc1nc2ccccc2n1CC(O)COc1cccc(OC)c1` (stereo not given), the fold change was 1.45.

In the case of `OCCOCCn1c(-c2ccccc2)nc(=S)c2c1CCCC2`, the fold change is -1.03.

For `Cn1c(=O)oc2cc(S(=O)(=O)N3CCCC(C(=O)NC4CCCCCCC4)C3)ccc21` (stereo not given), the fold change was 1.03.

Consider `Cc1ccc(CN2C(=O)C(C(C)C(=O)NCC3CCCO3)Sc3ccccc32)cc1` (stereo not given), for which the fold change was -1.61.

Turning to `COc1ccc(Nc2c(-c3c[nH]c4ccccc34)nc3cnccn23)cc1`, the fold change is -1.09.

On to `Cc1ccc(N2CC(O)=C(c3nc4ccccc4c(=O)[nH]3)C2=N)cc1C`, for which the result was inactive.

For `CCN(CC)C(=O)Nc1ccc2snnc2c1`, the fold change is -1.04.

On to `Cc1cc(C)c2c(=O)n(CC(=O)N3CCOCC3)sc2n1`, for which the fold change is 1.35.

On to `Fc1ccc(Nc2nnc(Cc3ccncc3)c3ccccc23)cc1`, for which the fold change was -1.37.

As for `CCOC(=O)c1nn(-c2ccc(OC)cc2)c(=O)c2c(NC(C)=O)scc12`, the fold change is 1.14.

On to `Fc1ccc(OCc2nc(-c3ccc(-n4cccc4)cc3)no2)cc1`, for which the fold change is -1.22.

As for `CCCN(CCC)CCCNc1ccc2nncn2n1`, the fold change was 1.

`Cc1cc(C)n(-c2nc3cc(Cl)ccc3nc2Cl)n1`: the fold change is 1.03.

For `CCOC(=O)C1=C(CS(=O)(=O)c2ccc(C)cc2)NC(=O)NC1c1ccccc1` (stereo not given), the fold change was 1.64.

In the case of `O=C1N=C(N2CCOCC2)S/C1=C1\C(=O)N(Cc2ccccc2)c2ccccc21`, the fold change was -2.02 (active).

As for `O=C(NCCc1c[nH]c2ccccc12)c1ccc(NC2=NC3CS(=O)(=O)CC3S2)cc1` (stereo not given), the fold change is -1.35.

Consider `CC(=O)NCCNC(=O)c1cccn2c(=O)c3c4c(sc3nc12)CCCC4`, for which the fold change is -1.41.

Regarding `CCOc1cc(C2NC(=O)c3n[nH]c(C)c32)ccc1O` (stereo not given), the fold change is 1.27.

Consider `COC(=O)c1nc2n(n1)C(c1ccc(C)cc1)C1=C(CCCC1=O)N2` (stereo not given), for which the result was inactive.

`Cc1cccc(-c2nc3s/c(=C4\C(=O)N(C)c5ccccc54)c(=O)n3n2)c1`: the fold change was -1.34.

For the compound `COc1cc2c(c(OC)c1)C(c1ccc(Br)cc1)CC(=O)N2` (stereo not given), the fold change is 1.09.

Take `Cc1nc(SCC(=O)c2ccccc2)c2c(=O)n(C)c(=O)n(C)c2n1`: the fold change was 1.14.

Turning to `COc1ccc(OC)c(S(=O)(=O)c2cc3cc(OC)ccc3oc2=O)c1`, the fold change was -1.77.

Regarding `Cc1cc(C)cc(-c2nc(-c3cccnc3)no2)c1`, the fold change was -2.32 (active).
